# According to PubChem BioAssay AID624167 (Sanford-Burnham Center for Chemical Genomics, 2012):
# Test: inhibition of PEG-3 promoter-driven reporter – cell-based, HeLa, luciferase, CREF/GAPDH counter-screen panel, dose response (AID 624167)
# Conditions: CREF/GAPDH counter-screens; run 2, dose range 1, at 100 µM (top of the series)
row,Structure (SMILES),inhibition [%]
1,COC(COC(N)=O)C1=C(N2CC2)C(=O)C(C)=C(N2CC2)C1=O (stereo not drawn),89
2,CC(=O)OC1(C)CC(C)C(=O)C(C(O)CC2CC(=O)NC(=O)C2)C1 (stereo not drawn),95.8
3,CC(=O)OC1CC[C@]2(C#N)[C@H]3CC[C@]4(C)[C@H](C5C=CC(=O)O5)CCC4(O)C3CCC2(O)C1 (stereo partly drawn),83.6
4,COc1cc2nc(CN3CC=C(c4ccccc4)CC3)[nH]c(=O)c2cc1OC,59.5
5,CCC(c1nnnn1-c1ccc2c(c1)OCCO2)N1CCC(n2c(=O)[nH]c3ccccc32)CC1 (stereo not drawn),100
6,O=C(CSC1c2ccccc2-c2ccccc21)N/N=C/c1ccccc1O,53.7
7,C=Cc1cc(OC)c2c(c1)c(=O)oc1c2cc(OC)c2c(O)ccc(C3OC(C)C(O)C(C)(O)C3O)c21 (stereo not drawn),40.5
8,CC1=CC2/C=C(\C)CCC(O)C(O)/C=C/C(=O)C23C(=O)NC(CC(C)C)C3C1C (stereo not drawn),100
